High-throughput results deposited in PubChem by National Center for Advancing Translational Sciences (NCATS).
HT1080 IDH1KD tx: qHTS for induction of synthetic lethality in tumor cells producing 2HG: qHTS for the HT-1080-IDH1KD cell line | HT-1080 IDH1 knockdown viability, ATP luminescence, 48 h | Potency, µM (highest dose often 46.1 µM), inactives show at the highest dose activity, negative = toxicity, actives largely listed as cytotoxic | hit rate 2% among 360,000;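 further: potency means the concentration at half of the fitted maximal effect; 0% = DMSO wells and -100% = cell-free medium wells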
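% activity derives from luminescence (CellTiter-Glo), normalised to DMSO and no-cell wells. HT-1080-IDH1KD cells, 750/well, had 48 h compound exposure at 37 °C.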
DT40 TDP1 CPT: qHTS for Inhibitors of human tyrosyl-DNA phosphodiesterase 1 (TDP1): qHTS in cells in presence of CPT | chicken DT40 Tdp1-/-;hTDP1 cells + 20 nM CPT, ATP luminescence, 48 h | Potency, µM (top dose mostly 46.2 µM), inactives show at the top dose activity change, negative = growth inhibition, hits mostly inhibitors | hit rate 12% among 420,000; further: potency means the concentration at half of the fitted maximal effect; nearly all actives have a fitted effect of over 55% in size
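Cell growth measured by CellTiter-Glo luminescence after a minimum 48 h, 37 C compound exposure with 20 nM CPT in Tdp1-knockout DT40 cells stably expressing hTDP1, seeded 400/well; qHTS titration format.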
ALOX12 inh: Primary qHTS assay for inhibitors of human arachidonate 12S-lipoxygenase (ALOX12): Round 2; purified 12hLO, xylenol orange hydroperoxide absorbance; Potency, µM (doses to about 108 µM), for the others: at the top dose activity change, negative = inhibition, hits mostly inhibitors; hit rate 1.1% among 580,000; AID 1671190, 2021; further: potency means the concentration at half of the fitted maximal effect
Target sequence (P18054 whole entry, looked up): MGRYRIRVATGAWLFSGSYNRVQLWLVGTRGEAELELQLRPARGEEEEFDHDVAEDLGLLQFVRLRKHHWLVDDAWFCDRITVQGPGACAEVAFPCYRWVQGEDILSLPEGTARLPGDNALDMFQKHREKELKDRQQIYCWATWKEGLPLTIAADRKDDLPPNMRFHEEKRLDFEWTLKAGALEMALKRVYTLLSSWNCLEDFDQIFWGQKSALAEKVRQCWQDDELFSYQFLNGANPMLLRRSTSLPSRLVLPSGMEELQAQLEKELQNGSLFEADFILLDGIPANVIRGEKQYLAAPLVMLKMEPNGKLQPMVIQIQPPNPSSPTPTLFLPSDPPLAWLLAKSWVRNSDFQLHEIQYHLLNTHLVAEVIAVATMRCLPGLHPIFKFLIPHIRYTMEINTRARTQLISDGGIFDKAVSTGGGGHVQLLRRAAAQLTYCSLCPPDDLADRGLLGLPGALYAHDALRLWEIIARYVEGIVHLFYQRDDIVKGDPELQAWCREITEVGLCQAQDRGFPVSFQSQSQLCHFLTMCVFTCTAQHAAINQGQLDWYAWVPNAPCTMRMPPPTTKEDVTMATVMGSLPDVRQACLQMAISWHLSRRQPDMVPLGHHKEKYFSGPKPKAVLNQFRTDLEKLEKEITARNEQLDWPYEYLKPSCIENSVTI
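Hydroperoxide product was detected by ferrous iron/xylenol orange as the 573 to 405 nm absorbance ratio. Arachidonic acid at 40 uM (final) was turned over for 30 min at room temperature by 150 nM human 12hLO, pH 7.0 Hepes buffer, after 15 min compound preincubation.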
IL-1B inflam inh: qHTS for Inhibitors of Inflammasome Signaling: IL-1-beta AlphaLISA Primary Screen | THP-1 LPS/ATP IL-1B secretion, AlphaLISA, 16 h; active compounds read low | activity change, % at 57.5 µM | AID 743279, 2014 | hit rate 4.7% among 360,000; in the data active means activity change below about -50%; inconclusive means mostly about -30% to -49%
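Secreted IL-1B measured by AlphaLISA bead assay after 16 h compound exposure of THP-1 cells; compounds (final up to 57.5 uM) added 1 h before LPS (250 ng/mL) and ATP (1.25 mM) stimulation; lower signal means less secretion.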
HT1080-NT tox: qHTS for induction of synthetic lethality in tumor cells producing 2HG: qHTS for the HT-1080-NT fibrosarcoma cell line. HT-1080-NT fibrosarcoma viability, CellTiter-Glo ATP luminescence, 48 h. Potency, µM (top dose mostly 46.1 µM), for inactives: at the highest dose activity, negative = less viability, actives largely listed as cytotoxic. hit rate 1.6% among 360,000. AID 686970, 2013;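 further: NT is the 2HG producing partner of a matched IDH1 knockdown line; potency means the concentration at half of the fitted maximal effect; 0% = DMSO-treated cells and -100% = media-only wells without cells; nearly all actives have a fitted effect of over 55% in size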
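Toxicity toward the 2HG-producing NT line was scored as %Activity, normalised to DMSO and no-cell wells, from CellTiter-Glo luminescence after 48 hours' treatment.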
DT40 TDP1 no CPT: qHTS for Inhibitors of human tyrosyl-DNA phosphodiesterase 1 (TDP1): qHTS in cells in absence of CPT. DT40 Tdp1-/- hTDP1 cells, no CPT, ATP luminescence, 48 h. Potency, µM (highest dose often 46.2 µM), inactives show top-dose activity change, negative = growth inhibition, usual class: inhibitors. hit rate 15% among 420,000. AID 686978, 2013; further: potency means the concentration at half of the fitted maximal effect; nearly all actives have a fitted effect of over 55% in size
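No-CPT arm: Tdp1-/-;hTDP1 DT40 cells (400/well) plus compounds, incubated ≥48 hr at 37 °C. Readout CellTiter-Glo luminescence.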
* marks the source's active call; other numbers are inactive results; u = inconclusive; x = not tested or not shown; ! = a repeat was not active; [ ] = remark or other dose. The entries come from a sample that favours hits as a whole. Unless noted, the call rests on the fitted dose curve; in most records, active means well fitted curve in the direction sought with a large enough effect; inconclusive means small, poorly fitted or top-dose-only effect, or another doubt; inactive means no such curve, though single readings can be large; an effect the other way counts as inactive or inconclusive. Unless noted, on the % scale 0 is the no-effect control and ±100 the full control effect.

SMILES	HT1080 IDH1KD tx	DT40 TDP1 CPT	ALOX12 inh	IL-1B inflam inh	HT1080-NT tox	DT40 TDP1 no CPT
O=C1N=C(N2CCN(c3ccccc3)CC2)S/C1=C\c1ccco1	-2%	-23%	-28%	-27	-5%	-14%
COC(=O)c1c(-c2ccc(N(C)C)cc2)oc2c1C(OC)CCC2 (configuration not stated)	-25%	u	u	-10	-10%	18µM*
COC(=O)CCN(Cc1ccccc1)S(=O)(=O)c1ccccc1Br	4%	-3%	7%	37	12%	u
COc1cccc(N=Nc2c(N)[nH]n3c(=O)cc(-c4ccccc4)nc23)c1	u	9.2µM*	22%	-2	u	7.3µM*
O=C(c1ccco1)N1CCN(C(=O)C(Sc2ccccc2)c2ccccc2)CC1 (configuration not stated)	-14%	16µM*	-19%	-3	-17%	u
COc1ccc(-n2nc(C(=O)N3CCCC(C)C3)c3c4ccccc4n(C)c3c2=O)cc1 (configuration not stated)	x	26µM*	u	x	x	u
Cc1noc(C)c1COc1ccccc1C(=O)N(C)Cc1ccc(F)cc1	2%	u	15%	37	5%	u
CCCCCCCCNCCS(=O)(=O)NCc1ccc(OC)cc1	-10%	u	u	-50*	-7%	u
Cc1ccc(NC(=S)N/N=C/c2c(C)nn(-c3ccccc3)c2N2CCCC2)cc1	22%	12%	u	30	5%	u
COc1ccc(C(=O)N2[C@@H](C(C)C)COc3cc(Br)ccc3S2(=O)=O)cc1	u	18µM*	1%	6	-22%	u
CC(OC(=O)CC1Oc2ccccc2NC1=O)C(=O)NC1CCCC1 (configuration not stated)	x	x	18%	x	x	x
Cc1cc(C)cc(-n2c(=O)c3sccc3n(CC(=O)NC3CCc4ccccc43)c2=O)c1 (configuration not stated)	x	x	2%	x	x	x
COc1ccc(N2CCN(CC(=O)Nc3ccccc3C(=O)NCc3ccccc3)CC2)cc1	-9%	15µM*	-1%	3	-13%	18µM*
CC1CCN(S(=O)(=O)c2ccc3c(ccn3CCC(=O)N3CCCCC3)c2)CC1	-6%	u	-15%	-7	-5%	6.5µM*
CC(C)C[C@@H](CN1CCC[C@@H]1CN1C(=S)NC[C@@H]1Cc1ccccc1)N1C[C@H](Cc2ccc(O)cc2)N(CC2CCCCC2)C1=S	1%	u	-10%	8	1%	23µM*
Cc1ccc(C)n1-c1nc2ccc(C(=O)Nc3ccc(C(N)=O)cc3)cc2s1	x	x	-6%	x	x	x
CCCOc1c(CN2CCCNCC2)cc(Cl)cc1OC	x	x	62%	x	x	x
CCOC(=O)Cc1csc(N/N=C\c2cccc(Br)c2)n1	-4%	13µM*	-14%	22	-24%	u
COc1cccc(C(O)c2nc(-c3ccc(F)cc3OC)cs2)c1 (configuration not stated)	19%	-18%	-3%	-22	u	u
O=C(Cn1nc(-c2nn(CC(=O)c3ccccc3)c3[n+]2CCCCC3)[n+]2c1CCCCC2)c1ccccc1	9%	13%	111%	-9	-4%	-11%
O=C(NC1CC1)c1cccc(NC(=O)C2CCN(S(=O)(=O)c3ccccc3C(F)(F)F)CC2)c1	1%	u	-4%	-8	-5%	26µM*
COc1ccc(C2=CC(=O)C[C@H](c3ccc(OC)cc3)C2)cc1	2%	-24%	1%	-2	-1%	u
COc1ccc(Nc2nnc(SCC(=O)c3cc(C)n(CC4CCCO4)c3C)s2)cc1 (configuration not stated)	-12%	18µM*	-8%	1	-15%	u
COc1cccc(-c2cc(C(F)(F)F)n3ncc(C(=O)N4CCc5ccccc5C4)c3n2)c1	16%	16µM*	u	-9	25%	18µM*
CCC(=O)N1CCC1(C)C(=O)Nc1cccc(Oc2ccccc2)c1 (configuration not stated)	-4%	u	-5%	-2	-3%	-21%
SMILES	HT1080 IDH1KD tx	DT40 TDP1 CPT	ALOX12 inh	IL-1B inflam inh	HT1080-NT tox	DT40 TDP1 no CPT
CNC(=S)N(C)/N=C1/C(=O)N(Cc2c(Cl)cccc2Cl)c2ccccc21	-13%	15µM*	u	0	-11%	18µM*
Cc1ccc(Cn2c(-c3ccc(F)cc3)nc(C)c(CCO)c2=O)cc1	x	x	93%	x	x	x
N=c1sccn1CC(=O)NC(c1ccccc1)c1ccccc1	-23%	u	-10%	-52*	-1%	u
CC(=O)c1ccccc1NC(=O)c1ccc2c(c1)NC(=O)C(C)S2 (configuration not stated)	-8%	21µM*	-10%	-6	-29%	u
CC(C)=CCC/C(C)=C/CC/C(C)=C/CC/C(C)=C/CC1=C(C)C(=O)c2ccccc2C1=O	-20%	27µM*!	u	0	-6%	24µM*
COc1cc(/C=N/N2C(=O)CSC2=S)cc(Br)c1O	-2%	-11%	u	19	-14%	-10%
N#CC(c1ccccc1)C(CC(=NO)c1ccccc1)c1ccccc1 (configuration not stated)	-26%	23µM*	u	u	u	10µM*
CN(CCc1noc(C2CN(C(=O)c3ccncn3)C2)n1)C(=O)C1CC1	x	x	22%	x	x	x
COc1ccc(Cl)cc1C(=O)NC1CCN(c2cc(-c3ccccc3)[nH]n2)C1 (configuration not stated)	x	x	16%	x	x	x
CC(C)(C)c1ccc(-c2n[nH]c(=S)n2C2CCCC2)cc1	u	u	u	-7	u	16µM*
CNCc1ccc(OC)cc1	x	x	31%[176 µM]	x	x	x
